Assays:
[1] = target: T1, Aspartate--tRNA(Asp/Asn) ligase (Mycobacterium tuberculosis (strain ATCC 25618 / H37Rv)) (UniProt P9WFW3); assay: Assay for Asp RNA synthetase-1 from Mycobacterium tuberculosis; assay type: functional; parameters: scale not given: direction of the effect not stated beside the values; conditions: 30 µM; further: in the data most compounds retested in dose-response had high values
T1 sequence (whole entry): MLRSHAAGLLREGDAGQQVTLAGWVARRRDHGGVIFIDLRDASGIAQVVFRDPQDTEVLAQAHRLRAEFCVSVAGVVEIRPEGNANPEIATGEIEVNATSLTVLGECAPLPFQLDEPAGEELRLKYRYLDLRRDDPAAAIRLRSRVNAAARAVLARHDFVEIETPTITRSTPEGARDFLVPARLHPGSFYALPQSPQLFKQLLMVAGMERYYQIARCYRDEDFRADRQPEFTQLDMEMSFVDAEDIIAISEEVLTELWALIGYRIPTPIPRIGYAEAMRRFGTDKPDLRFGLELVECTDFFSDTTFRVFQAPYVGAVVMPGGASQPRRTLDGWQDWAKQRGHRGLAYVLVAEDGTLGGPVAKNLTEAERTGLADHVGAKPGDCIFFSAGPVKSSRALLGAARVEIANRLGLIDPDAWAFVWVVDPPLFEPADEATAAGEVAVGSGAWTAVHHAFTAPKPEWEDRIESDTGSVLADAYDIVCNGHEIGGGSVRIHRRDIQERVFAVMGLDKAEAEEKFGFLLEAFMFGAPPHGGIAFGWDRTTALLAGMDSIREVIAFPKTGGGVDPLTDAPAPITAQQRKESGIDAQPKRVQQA

[2] = target: Shiga toxin 2 (Escherichia coli O157:H7) (UniProt P09385+P09386); assay: E. coli 0.157:H7 Shiga Toxin SOP - stx2 screening assay; assay type: functional; parameters: scale not given: direction of the effect not stated beside the values; conditions: 30 µM

| Structure (SMILES) | Percent Effect [1] [%] | Percent Effect [2] [%] |
| --- | --- | --- |
| c1cnc2c(c1)cc([C@H]1CCCO1)n2CCN1CCCCC1 | -0.551 | -28.2 |
| CC(C)N1CCOCC2(CN(Cc3ccco3)CCO2)C1 (configuration not stated) | 1.82 | 5.04 |
| O=C(COc1coc(CN2CCCCC2)cc1=O)Nc1ccc(Cl)cc1 | 3.86 | -36.2 |
| CC(CNC(=O)c1cccnc1Oc1cccnc1)N(C)C (configuration not stated) | -3.18 | -12.1 |
| Cn1nc2c(cc1=O)CN(Cc1nnc(-c3ccc(F)cc3)o1)CC2 | 19.5 | -108 |
| O=C(CCc1cccc(F)c1F)N1CCN(Cc2ccco2)CC1 | 0.502 | -2.83 |
| O=C(c1ccc[nH]1)N1CCc2c(COCC3CC3)cncc2C1 | -0.626 | 1.55 |
| CC(C)CN1CCN(Cc2nc3ccccc3[nH]2)[C@H]2CS(=O)(=O)C[C@H]21 | 4.05 | -16.9 |
| CCCc1nc(C(C)(C)NC(=O)C2CC(=O)N(CC3CC3)C2)no1 (configuration not stated) | 3.35 | 20 |
| Cc1nn(C)c(C)c1C1CCCN1C(=O)CCNc1ncccn1 (configuration not stated) | 6.63 | 13.4 |
| Cn1cnnc1C1CCCN(C(=O)Cc2ccc3c(c2)OCCO3)C1 (configuration not stated) | -2.39 | 11.9 |
| Cc1ccc(OCCNC(=O)C(C)n2cncn2)cc1 (configuration not stated) | 4.54 | 4.25 |
| CN(CCNC(=O)c1scnc1Cl)c1ccccc1 | 2.87 | -17.4 |
| CN(c1ccncn1)C1CC2(CCN(C(=O)c3ccsc3)C2)C1 (configuration not stated) | -8.13 | -32.2 |
| Cc1nc(C2CCCN2CCCNS(C)(=O)=O)no1 (configuration not stated) | -0.167 | 23.5 |
| Cc1cc(C)n(C2CCCN(C(=O)CCCNc3ncccn3)C2)n1 (configuration not stated) | -5.54 | -43.3 |
| Cc1cnn(CC2CN(CCN3CCCC3=O)CCO2)c1 (configuration not stated) | -4.53 | 8.14 |
| CCOC[C@H]1CC[C@H]2[C@H](CCN2C(=O)c2ccncc2F)O1 | 5.35 | -0.318 |
| COC(=O)C(NC(=O)COC1CCCC1)c1cc(F)ccc1F (configuration not stated) | -3.52 | -22.4 |
| O=C(C1CCCC1)N1CCC2(CC1)COCCN2CC1CC1 | -3.37 | 0.147 |
| COc1ccc(C2(NC(=O)CCn3cncn3)CCCCC2)cc1 | -7.19 | 1.34 |
| COc1c(CNC2CCSc3ccc(F)cc32)c(C)nn1C (configuration not stated) | 0.879 | -10.4 |
| Cc1ccc(F)cc1C(=O)N1C[C@@H](CN2CCOCC2)[C@@H](CO)C1 | -3.12 | 19.3 |
| CCc1noc(C(C)N2CCOCC2)n1 (configuration not stated) | -10.8 | 6.48 |
| CCc1n[nH]c(C2CN(C(=O)c3csnn3)CCO2)n1 (configuration not stated) | 1.53 | 10.6 |
| CCc1cc(O)nc(C2CCCN2C(=O)c2cc(C)no2)n1 (configuration not stated) | 7.1 | 1.09 |

| Structure (SMILES) | Percent Effect [1] [%] | Percent Effect [2] [%] |
| --- | --- | --- |
| O=C(NCCc1ccccn1)C1=NN(c2ccccc2)C(=O)CN1 | 11.3 | 1.11 |
| COc1ccc(C(C)N2CCN(Cc3nccn3C)CC2)cc1Cl (configuration not stated) | -0.0303 | 16 |
| CS(=O)(=O)N1CCCCCC1C1CCN(c2ncccc2C#N)CC1 (configuration not stated) | -0.456 | 27.9 |
| O[C@]1(c2ccccn2)CC[C@@H]2CN(Cc3cccc4ncccc34)C[C@@H]21 | 0.581 | -21.3 |
| Cc1cc(C)cc(-c2ccc(CC3(C(=O)O)CCOCC3)cc2)c1 | 4.9 | -4.63 |
| CNc1nc2c(c(C(=O)N3CCCC3)n1)CN(Cc1nccn1C)CC2 | 1.96 | -4.2 |
| O=C1COC2(COCCN(Cc3cccnc3)C2)CN1c1ccoc1 (configuration not stated) | 9.69 | -7.3 |
| Cn1cccc1C(=O)N1CCCC2(CCCN2Cc2cccnc2)C1 (configuration not stated) | 7.03 | 19.4 |
| CC(=O)N1C[C@@H](c2ccsc2)[C@@H]2CN(Cc3cccc(Cl)c3)CC[C@@H]21 | -0.368 | -9.53 |
| COCCN1C(=O)CCC12CCN(C(=O)CC1CC1)CC2 | 2.75 | 0.89 |
| COCCCN(C)Cc1nc2c(cnn2C)c(=O)[nH]1 | -1.71 | -15.2 |
| CCOCCOC(C)C(=O)NCc1cn2cc(Br)ccc2n1 (configuration not stated) | 1.62 | -14.8 |
| Cn1cc(CC(=O)N2CCC(Nc3cccnn3)CC2)c2ccccc21 | 2.29 | -25.9 |
| O=C(CN(C1=NCCCC1)c1ccccc1)c1ccccc1 | 2.67 | -26.2 |
| CC(C)N1CCC(Cc2cnc(-c3cccc(C(=O)O)c3)cn2)C1 (configuration not stated) | -5.2 | 16 |
| CN(C)c1ccc(CCNC(=O)NCc2ccc(N(C)C)nc2)cc1 | 2.84 | 5.6 |
| COc1ccccc1CC(=O)N1CCCC(n2nc(C)cc2C)C1 (configuration not stated) | -1.4 | 10.9 |
| Cc1ccc(N2CCCC(NCc3cccc4c3OCCO4)C2)nn1 (configuration not stated) | 4.13 | 19 |
| COc1ccc2c(c1)OCC(CNC(=O)c1ccc(=O)n(C)c1)C2 (configuration not stated) | -0.474 | 0.424 |
| Cc1ccc(C(O)CNC(=O)NCc2nc(C)cs2)cc1 (configuration not stated) | -0.636 | 1.54 |
| CN(C)C(=O)Cc1nc(CN2CCCCC2Cn2cccn2)cs1 (configuration not stated) | 2.64 | -25.1 |
| O=C(NCc1ccccc1)N1CCC2(CC(=O)N(c3ccsc3)C2)C1 (configuration not stated) | -2.24 | -10.6 |
| CCn1nnc2c1C(COC)CN(Cc1cccs1)C2 (configuration not stated) | -3.5 | 5.25 |
| CCn1cc2c(n1)C(COC)CN(Cc1ccccn1)C2 (configuration not stated) | 7.76 | -16.8 |
| CCC(C)NC(=O)NCCCn1nc2ccccn2c1=O (configuration not stated) | 1.23 | 22.8 |
